Here are results for ten compounds from PubChem BioAssay.

The nature of assay [1]: HepG2 liver cancer cell viability effects, profiling panel, resazurin fluorescence, 24 h, PK04 Diversity Set (AID 1172). The settings on record: higher = more signal.
Assay [2] can be described thus: basal S. cerevisiae growth modulation, no modifier, primary screen, OD600, strain BY4716, 24 h, basal condition (AID 1173). The settings on record: OD600, 24 h, higher = more signal, called active from +8 up or from −8 down.
Assay [3] is described as follows: MM1S myeloma cell viability, profiling panel, resazurin fluorescence, basal, 24 h, PK04 Diversity Set (AID 1174).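 Note: MM1S multiple myeloma cell line.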 To be noted: higher = more signal, called active from +8 up or from −8 down. Background: Alamar Blue is a resazurin reagent that responds to reducing activity.
The target in assay [4] is Dihydroorotate dehydrogenase (quinone), mitochondrial (Plasmodium falciparum (isolate 3D7)) (UniProt Q08210). Description: PfDHODH enzyme inhibitors, primary screen, biochemical, C-terminal His tag, absorbance 600 nm (AID 1175).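 Note: recombinant parasite enzyme with a five histidine tag at its C terminus.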 The settings on record: DCIP absorbance 600 nm, higher = more signal, called active from +8 up or from −8 down.
Chain of Dihydroorotate dehydrogenase (quinone), mitochondrial (Plasmodium falciparum (isolate 3D7)) (Q08210 whole entry, looked up): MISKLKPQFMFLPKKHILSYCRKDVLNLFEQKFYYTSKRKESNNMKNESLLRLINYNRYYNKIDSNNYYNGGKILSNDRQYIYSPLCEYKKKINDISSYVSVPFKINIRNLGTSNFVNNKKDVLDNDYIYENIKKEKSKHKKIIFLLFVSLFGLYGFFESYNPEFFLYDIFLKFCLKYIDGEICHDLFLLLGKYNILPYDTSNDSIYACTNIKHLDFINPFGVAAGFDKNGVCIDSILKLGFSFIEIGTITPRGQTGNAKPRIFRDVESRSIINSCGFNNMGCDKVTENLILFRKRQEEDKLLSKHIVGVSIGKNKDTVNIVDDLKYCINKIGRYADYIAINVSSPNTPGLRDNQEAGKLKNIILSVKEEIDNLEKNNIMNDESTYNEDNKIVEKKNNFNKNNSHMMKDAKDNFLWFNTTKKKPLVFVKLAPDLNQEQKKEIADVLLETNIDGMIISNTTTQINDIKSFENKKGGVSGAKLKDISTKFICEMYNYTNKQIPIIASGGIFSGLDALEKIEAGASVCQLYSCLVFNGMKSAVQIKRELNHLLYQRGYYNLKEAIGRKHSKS
The nature of assay [5]: P. aeruginosa biofilm formation inhibitors, primary screen, strain PAO1, LB-PBS medium, absorbance 600 nm (AID 1176). The settings on record: P. aeruginosa PAO1 growth/biofilm, A600, 12 h; higher = more signal.
The nature of assay [6]: S. cerevisiae RM11-1a growth modifiers, primary screen, strain RM11-1a, OD600, basal, 24 h (AID 1177).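 Note: cultures grown under basal conditions with no added stressor.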 To be noted: OD600, 24 h, higher = more signal, called active from +8 up or from −8 down.
The nature of assay [7]: E. coli acrAB mutant growth effects, primary screen, E. coli filamentation inducers, strain DRC39, OD650, 24 h (AID 1178).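 Note: growth measured as culture turbidity by optical density at 650 nm.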 The settings on record: higher = more signal, called active from +8 up or from −8 down.
The nature of assay [8]: E. coli acrAB mutant growth effects, primary screen, E. coli filamentation inducers, strain DRC39, OD650, 48 h (AID 1179).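 Note: screen aims at cell division blockers that make cells filament.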 To be noted: E. coli DRC39 delta-acrAB growth, higher = more signal, called active from +8 up or from −8 down.
Assay [9] in a line: RPMI8226 myeloma cell viability, profiling panel, resazurin fluorescence, basal, 24 h, PK04 Diversity Set (AID 1180).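 Note: RPMI8826 multiple myeloma cell line at 5000 cells per well.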 To be noted: higher = more signal.
In assay [10] the target is E3 ubiquitin-protein ligase XIAP (Homo sapiens) (UniProt P98170). Description: XIAP binders, primary screen, biophysical, small-molecule microarray, fluorescence 635 nm (AID 1181).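 Note: score merges 667 nm emission and signal to noise over triplicate slides.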 The settings on record: small-molecule microarray binding, higher = more signal.
Chain of E3 ubiquitin-protein ligase XIAP (Homo sapiens) (P98170 whole entry, looked up): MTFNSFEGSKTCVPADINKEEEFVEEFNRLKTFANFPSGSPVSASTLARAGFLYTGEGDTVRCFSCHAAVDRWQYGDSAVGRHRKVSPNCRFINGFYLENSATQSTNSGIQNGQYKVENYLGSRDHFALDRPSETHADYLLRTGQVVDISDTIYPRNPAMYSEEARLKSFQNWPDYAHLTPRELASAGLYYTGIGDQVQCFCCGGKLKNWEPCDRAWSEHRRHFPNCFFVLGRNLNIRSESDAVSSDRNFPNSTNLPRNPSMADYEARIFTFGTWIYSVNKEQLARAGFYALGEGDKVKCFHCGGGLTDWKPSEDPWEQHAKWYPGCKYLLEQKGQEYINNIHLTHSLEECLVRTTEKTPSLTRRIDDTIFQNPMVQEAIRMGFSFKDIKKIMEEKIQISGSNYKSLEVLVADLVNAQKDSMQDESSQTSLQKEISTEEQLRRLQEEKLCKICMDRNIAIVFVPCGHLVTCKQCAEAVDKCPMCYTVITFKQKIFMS
Assay [11] deals with XIP peptide (Xip251-270) binding. Description: small-molecule binders of XIP peptide, primary screen, biochemical, small-molecule microarray, fluorescence 635/667 nm, 0.1 µg/mL protein (AID 1182). The settings on record: fluorescent protein binding, 635 nm, higher = more signal, called active from +8 up or from −8 down.
Assay [12] concerns XIP peptide (Xip251-270). Description: small-molecule binders of XIP peptide, primary screen, biochemical, small-molecule microarray, fluorescence 635/667 nm, 0.5 µg/mL protein (AID 1183). The settings on record: small-molecule microarray binding, fluorescence 635 nm; higher = more signal.
The nature of assay [13]: Plasmodium falciparum growth inhibition, primary screen, strain 3D7, DAPI fluorescence, 100 nL (AID 1184).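 Note: parasites grown inside human red blood cells in medium with human serum.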 To be noted: P. falciparum 3D7 growth, 3 d, higher = more signal.
The target of assay [14] is Homeobox protein Hox-A13 (Mus musculus) (UniProt Q62424). The experiment in a line: inhibitors of HoxA13-DNA binding, primary screen, biochemical, fluorescence polarization, labeled oligonucleotide (AID 1185). To be noted: 15 min, higher = more signal, called active from +8 up or from −8 down. Background: Fluorescence polarisation rises when a labelled molecule tumbles more slowly, as on binding a larger partner.
Chain of Homeobox protein Hox-A13 (Mus musculus) (Q62424 whole entry, looked up): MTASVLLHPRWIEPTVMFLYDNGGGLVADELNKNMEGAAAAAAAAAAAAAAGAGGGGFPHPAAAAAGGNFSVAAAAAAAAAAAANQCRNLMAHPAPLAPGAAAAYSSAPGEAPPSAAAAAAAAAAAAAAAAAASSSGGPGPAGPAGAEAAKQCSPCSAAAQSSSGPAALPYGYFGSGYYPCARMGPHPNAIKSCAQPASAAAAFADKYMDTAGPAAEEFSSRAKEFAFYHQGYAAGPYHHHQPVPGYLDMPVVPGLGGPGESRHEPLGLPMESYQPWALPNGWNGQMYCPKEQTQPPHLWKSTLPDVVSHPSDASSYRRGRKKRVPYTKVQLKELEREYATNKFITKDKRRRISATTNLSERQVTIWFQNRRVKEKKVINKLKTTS

The nature of assay [15]: inhibitors of hydroxyurea-induced Chk1 phosphorylation, primary screen, imaging, HeLa, phospho-Chk1 antibody, percent positive cells (AID 1186). To be noted: hydroxyurea-induced phospho-Chk1 immunofluorescence imaging, higher = more signal.
A short description of assay [16]: inhibitors of hydroxyurea-induced Chk1 phosphorylation, primary screen, imaging, HeLa, phospho-Chk1 nuclear intensity (AID 1187). To be noted: hydroxyurea-induced phospho-Chk1 immunofluorescence imaging, higher = more signal.

Activity calls are given as the source filed them. Unless noted, the rule behind the calls is not given here.

For `CN(C)CCCC[C@@H]1NC(=O)[C@@H]2C[C@H](C(=O)NCCCCCCNC(=O)CS)[C@H](c3cccc(OCCO)c3)N2C1=O`, the z-score was -0.725 in assay [1]; -0.103 (inactive) in assay [2]; -0.196 (inactive) in assay [3]; 0.268 (inactive) in [5]; -0.491 (inactive) in assay [6]; 0.303 (inactive) in assay [7]. Further, the z-score in assay [8] was 0.94 (inactive); in assay [9], 0.117; in assay [13], -0.391; in assay [14], -2.01 (inactive); in [15] it was 0.134 (inactive); in assay [16] it was -0.332 (inactive). Besides, the composite z-score was -0.264 (inactive) in [4], -0.0052 in [10], 0.602 (inactive) in [11] and 0.667 in [12].
In the case of `O=C1NC(=O)C2C1C=CC(C(O)c1cccc(O)c1)N2Nc1ccc(Cl)cc1Cl` (stereo not given), the z-score in assay [1] was -1.79; in assay [2], -13.3 (active); in assay [3] it was -1.31 (inactive); in assay [5], 0.695 (inactive); in [6] it was 0.915 (inactive); in [7], -0.526 (inactive). Besides, the z-score was -3.39 (inactive) in assay [8]; -1.69 in assay [9]; -0.0722 in assay [13]; -5.1 (inactive) in [14]; 0.684 (inactive) in assay [15]; 0.194 (inactive) in [16]. The composite z-score in assay [4] was 1.03 (inactive); in assay [10], -0.039; in assay [11] it was -0.186 (inactive); in [12], 0.199.
As for `[N-]=[N+]=NCc1ccccc1C[C@]1(C(=O)N2CCOCC2)N=C(c2ccc(OCCCO)cc2)O[C@H]1c1ccccc1CN=[N+]=[N-]`, the z-score in [1] was 0.133; in assay [2] it was 1.06 (inactive); in [3] it was -0.481 (inactive); in assay [5], 0.948 (inactive); in [6], 2.39 (inactive); in assay [7] it was 1.67 (inactive). Also, the z-score in assay [8] was 0.93 (inactive); in assay [9] it was -1.11; in assay [13] it was -2.28; in assay [14], 0.116 (inactive); in assay [15] it was -0.597 (inactive); in [16] it was -0.736 (inactive). In addition, the composite z-score was 1.21 (inactive) in assay [4], 0.411 in [10], 0.158 (inactive) in [11] and 0.733 in assay [12].
As for `CC(C)C[C@@H]1NC(=O)C([C@@H](C)OCc2ccccc2)NC(=O)[C@@]23C(=O)N[C@@H](Cc4ccccc4)C2[C@H](C)[C@@]2(C)O[C@H]2C3/C=C/CC/C=C/CNC1=O` (stereo not given in full), the z-score in assay [1] is 0.536; in [2], -1.78 (inactive); in assay [3] it was -0.0218 (inactive); in assay [5], 0.261 (inactive); in [6], -0.435 (inactive); in assay [7], 1.64 (inactive). Moreover, the z-score was 0.212 (inactive) in assay [8]; -0.417 in assay [9]; -3.08 in assay [13]; -6.51 (inactive) in assay [14]; -0.799 (inactive) in assay [15]; -0.574 (inactive) in assay [16]. Also, the composite z-score in [4] is -0.485 (inactive); in assay [10] it was -0.144; in assay [11], -0.0755 (inactive); in [12], 0.677.
Turning to `C=C(COC)/C(=C/C[C@H](OC(=O)c1ccncc1)c1cccc(OCCO)c1)c1cnc2ccccc2c1`, the z-score was 0.123 in [1]; 0.14 (inactive) in [2]; -1.24 (inactive) in assay [3]; 1.14 (inactive) in assay [5]; -0.148 (inactive) in assay [6]; -0.259 (inactive) in assay [7]. For the same compound, the z-score in assay [8] is -0.199 (inactive); in assay [9], -0.697; in assay [13], -2.72; in assay [14] it was -4.94 (inactive); in assay [15], 0.321 (inactive); in assay [16], 0.275 (inactive). Moreover, the composite z-score was -5.24 (inactive) in assay [4], -0.0156 in [10], 4.42 (inactive) in assay [11] and 0.823 in [12].
As for `O=C1C2C=CC(C(O)c3cccc(O)c3)N(Nc3ccccc3F)C2C(=O)N1c1ccccc1` (stereo not given), the z-score was 0.244 in [1]; -14.7 (active) in assay [2]; -0.343 (inactive) in [3]; 1.22 (inactive) in assay [5]; -7.32 (inactive) in [6]; 0.684 (inactive) in assay [7]. The z-score was 0.573 (inactive) in assay [8]; 0.133 in assay [9]; -1.33 in assay [13]; -3.57 (inactive) in [14]; -0.388 (inactive) in [15]; -1.33 (inactive) in [16]. Moreover, the composite z-score in assay [4] was -2.46 (inactive); in [10] it was 0.0345; in [11], 1.62 (inactive); in assay [12], 0.632.
On to `CN1C(=O)[C@]2(CCS(=O)(=O)c3ccccc3)N=C(c3ccc(OCCCO)cc3)O[C@@H]2c2ccccc21`, for which the z-score in assay [1] is -0.0688; in assay [2], 0.902 (inactive); in assay [3], -0.101 (inactive); in assay [5] it was -0.0279 (inactive); in assay [6] it was 2.34 (inactive); in assay [7], 0.124 (inactive). In addition, the z-score in [8] was -0.687 (inactive); in [9] it was -1.02; in assay [13] it was -2.32; in assay [14], -5.03 (inactive); in [15], -0.122 (inactive); in assay [16] it was 0.271 (inactive). For the same compound, the composite z-score in assay [4] is 0.349 (inactive); in assay [10] it was 0.0506; in [11], 2.2 (inactive); in [12], 0.897.
Turning to `COC(=O)c1ccc([C@H](NC(=O)c2ccccc2)[C@]2(C)C[C@H]2C2CCCCC2)cc1`, the z-score is 0.38 in assay [1]; 1.28 (inactive) in assay [2]; 0.713 (inactive) in assay [3]; 0.371 (inactive) in assay [5]; 0.832 (inactive) in assay [6]; -1 (inactive) in assay [7]. Further, the z-score was -0.768 (inactive) in [8]; 0.293 in assay [9]; -0.631 in assay [13]; 3.23 (inactive) in [14]; -0.198 (inactive) in assay [15]; -0.123 (inactive) in assay [16]. Moreover, the composite z-score is -0.256 (inactive) in assay [4], -0.127 in assay [10], -0.317 (inactive) in assay [11] and -0.199 in assay [12].
As for `CCCC[C@H]1OB(O)C[C@H]2C1=C(C)C[C@H]1C(=O)C=CC(=O)[C@H]12`, the z-score in assay [1] is -0.559; in [2], -17.6 (active); in assay [3], -1 (inactive); in [5], 0.318 (inactive); in assay [6], 0.128 (inactive); in [7], -0.449 (inactive). Besides, the z-score in assay [8] is -0.316 (inactive); in assay [9] it was -0.312; in [13], -0.0202; in [14] it was -6.4 (inactive); in [15], 0.217 (inactive); in assay [16], -0.0819 (inactive). Moreover, the composite z-score was -2.54 (inactive) in [4], -0.188 in assay [10], 0.656 (inactive) in assay [11] and 0.229 in assay [12].
As for `COCCOC(=O)N1C(=O)[C@@]2(c3cc(C#CCCO)ccc31)[C@H](C(=O)N1CCc3cc(OC)c(OC)cc3C1)[C@H]1C(=O)O[C@H](c3ccccc3)[C@H](c3ccccc3)N1[C@@H]2c1ccccc1OCCO`, the z-score in assay [1] is 0.713; in [2], 1.68 (inactive); in assay [3], 0.208 (inactive); in [5], 1.38 (inactive); in assay [6], 2.69 (inactive); in assay [7] it was 0.497 (inactive). In addition, the z-score was 0.74 (inactive) in assay [8]; 1.01 in assay [9]; -2.18 in assay [13]; 0.554 (inactive) in assay [14]; 0.0905 (inactive) in [15]; 0.534 (inactive) in assay [16]. Further, the composite z-score in assay [4] is 0.0306 (inactive); in assay [10], -0.0945; in [11], 0.21 (inactive); in assay [12] it was 0.805.
